Reference: publication PMC7862700, “An all-to-all approach to the identification of sequence-specific readers for epigenetic DNA modifications on cytosine”

Assays:
Experiment in all cases: DAPPL (digital affinity profiling via proximity ligation, sequencing); 10 mM Tris-HCl pH 7.5, 50 mM NaCl, 1 mM DTT, 4% glycerol, room temperature, 30 min; GST-TFs on glutathione beads, 16-mer random dsDNA library, 0.1% formaldehyde crosslink after washing; high values mean tight binding
Details in all cases: protein: recombinant; tags: N-terminal GST; dsDNA, one strand shown
FLI1 = target: T1, FLI1 (Homo sapiens, UniProt Q01543 1-452)
T1 sequence: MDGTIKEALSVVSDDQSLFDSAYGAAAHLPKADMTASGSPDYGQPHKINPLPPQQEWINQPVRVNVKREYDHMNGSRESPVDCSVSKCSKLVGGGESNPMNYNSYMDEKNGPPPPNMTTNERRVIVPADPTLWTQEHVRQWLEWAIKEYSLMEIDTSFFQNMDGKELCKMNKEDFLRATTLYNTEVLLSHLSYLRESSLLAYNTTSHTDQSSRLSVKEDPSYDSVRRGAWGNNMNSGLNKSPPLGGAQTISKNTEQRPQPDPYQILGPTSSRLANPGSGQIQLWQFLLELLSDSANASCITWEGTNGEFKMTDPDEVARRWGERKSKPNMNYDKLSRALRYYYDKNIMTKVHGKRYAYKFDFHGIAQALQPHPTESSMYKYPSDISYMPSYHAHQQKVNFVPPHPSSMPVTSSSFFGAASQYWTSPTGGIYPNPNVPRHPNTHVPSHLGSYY
How it was run: (§1)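 After expression in yeast as GST fusions, human transcription factors were bound to glutathione beads, DNA-barcoded and mixed with a tag-only sample. The pools were incubated with 200 nmole of a 16-mer random double-stranded DNA library in Tris/NaCl/DTT/glycerol buffer (30 min, room temperature), washed and crosslinked with 0.1% formaldehyde. Proximity ligation with BsaI/T4 ligase ran for 1 h at 37 °C, before PCR amplification and sequencing on an Illumina NextSeq500. Binding signal is a hexamer's read frequency for a factor divided by its frequency for the tag-only sample.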

ELK1 = target: T2, ELK1 (Homo sapiens, UniProt P19419 1-428)
T2 sequence: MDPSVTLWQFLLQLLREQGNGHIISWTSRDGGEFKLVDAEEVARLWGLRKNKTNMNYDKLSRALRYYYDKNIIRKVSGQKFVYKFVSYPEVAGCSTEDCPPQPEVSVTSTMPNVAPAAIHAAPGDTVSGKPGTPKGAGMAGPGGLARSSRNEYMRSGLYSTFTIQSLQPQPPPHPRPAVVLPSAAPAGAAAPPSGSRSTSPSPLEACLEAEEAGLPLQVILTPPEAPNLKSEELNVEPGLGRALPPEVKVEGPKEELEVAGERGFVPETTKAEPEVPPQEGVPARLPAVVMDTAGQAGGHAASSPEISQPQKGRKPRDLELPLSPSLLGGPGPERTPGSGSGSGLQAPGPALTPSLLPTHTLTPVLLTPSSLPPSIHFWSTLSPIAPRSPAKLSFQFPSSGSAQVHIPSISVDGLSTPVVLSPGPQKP
How it was run: as §1

GABPA = target: T3, GABPA (Homo sapiens, UniProt Q06546 1-454)
T3 sequence: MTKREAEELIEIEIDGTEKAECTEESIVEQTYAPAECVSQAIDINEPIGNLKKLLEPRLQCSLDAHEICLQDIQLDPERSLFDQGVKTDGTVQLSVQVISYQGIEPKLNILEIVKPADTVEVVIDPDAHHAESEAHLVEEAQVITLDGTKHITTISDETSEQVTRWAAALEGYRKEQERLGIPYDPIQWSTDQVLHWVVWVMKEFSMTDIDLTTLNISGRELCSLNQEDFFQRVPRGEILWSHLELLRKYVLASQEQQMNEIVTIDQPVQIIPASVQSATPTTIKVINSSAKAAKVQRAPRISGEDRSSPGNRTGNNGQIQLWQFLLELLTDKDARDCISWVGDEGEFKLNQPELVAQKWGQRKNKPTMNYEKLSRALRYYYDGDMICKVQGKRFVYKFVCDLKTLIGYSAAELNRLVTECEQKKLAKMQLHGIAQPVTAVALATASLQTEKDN
How it was run: as §1

ERG = target: T4, ERG (Homo sapiens, UniProt P11308 1-479)
T4 sequence: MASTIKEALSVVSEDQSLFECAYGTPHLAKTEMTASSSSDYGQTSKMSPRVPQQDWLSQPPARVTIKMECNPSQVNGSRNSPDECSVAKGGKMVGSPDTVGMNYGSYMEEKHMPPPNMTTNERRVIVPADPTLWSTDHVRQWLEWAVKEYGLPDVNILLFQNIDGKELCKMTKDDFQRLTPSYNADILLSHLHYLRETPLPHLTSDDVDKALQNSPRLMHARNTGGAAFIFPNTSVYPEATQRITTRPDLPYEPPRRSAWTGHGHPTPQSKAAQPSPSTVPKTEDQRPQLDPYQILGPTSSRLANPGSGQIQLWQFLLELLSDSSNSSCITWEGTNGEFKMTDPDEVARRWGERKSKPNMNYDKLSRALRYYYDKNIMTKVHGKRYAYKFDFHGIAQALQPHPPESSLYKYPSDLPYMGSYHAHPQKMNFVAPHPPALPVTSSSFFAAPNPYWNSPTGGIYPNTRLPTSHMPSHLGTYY
How it was run: as §1

ELF1 = ELF1 (Homo sapiens, UniProt P32519 1-619)
Chain of ELF1 (P32519 whole entry): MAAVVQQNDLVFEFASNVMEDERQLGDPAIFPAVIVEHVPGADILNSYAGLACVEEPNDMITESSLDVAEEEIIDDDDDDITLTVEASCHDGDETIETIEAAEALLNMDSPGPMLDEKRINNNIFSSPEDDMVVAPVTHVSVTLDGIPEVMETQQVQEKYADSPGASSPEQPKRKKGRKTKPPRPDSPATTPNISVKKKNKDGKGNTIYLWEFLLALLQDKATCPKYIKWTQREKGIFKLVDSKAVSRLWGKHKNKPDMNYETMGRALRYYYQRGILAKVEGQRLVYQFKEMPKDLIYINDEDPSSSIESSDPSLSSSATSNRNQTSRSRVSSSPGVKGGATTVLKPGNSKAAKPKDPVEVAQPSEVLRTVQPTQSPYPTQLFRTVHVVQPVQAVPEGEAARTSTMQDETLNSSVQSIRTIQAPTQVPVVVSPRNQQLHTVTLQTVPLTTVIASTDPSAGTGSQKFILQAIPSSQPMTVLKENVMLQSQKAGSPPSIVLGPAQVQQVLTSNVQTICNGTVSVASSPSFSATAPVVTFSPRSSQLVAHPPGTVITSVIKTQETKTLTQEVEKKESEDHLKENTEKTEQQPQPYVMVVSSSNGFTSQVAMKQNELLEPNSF
How it was run: as §1

EHF = target: T5, EHF (Homo sapiens, UniProt Q9NZC4 1-300)
T5 sequence: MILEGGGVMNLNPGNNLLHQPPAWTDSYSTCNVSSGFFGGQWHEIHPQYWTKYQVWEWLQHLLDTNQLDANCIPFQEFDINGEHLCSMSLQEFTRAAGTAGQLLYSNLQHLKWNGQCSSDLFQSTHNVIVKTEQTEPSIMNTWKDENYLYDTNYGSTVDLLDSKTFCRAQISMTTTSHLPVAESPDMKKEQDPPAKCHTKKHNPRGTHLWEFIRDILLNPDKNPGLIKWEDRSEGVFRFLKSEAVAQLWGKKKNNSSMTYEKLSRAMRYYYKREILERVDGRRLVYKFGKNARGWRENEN
How it was run: as §1

SPI1 = SPI1 (Homo sapiens, UniProt P17947 1-270)
How it was run: as §1

SPIB = SPIB (Homo sapiens, UniProt Q01892 1-262)
Chain of SPIB (Q01892 whole entry): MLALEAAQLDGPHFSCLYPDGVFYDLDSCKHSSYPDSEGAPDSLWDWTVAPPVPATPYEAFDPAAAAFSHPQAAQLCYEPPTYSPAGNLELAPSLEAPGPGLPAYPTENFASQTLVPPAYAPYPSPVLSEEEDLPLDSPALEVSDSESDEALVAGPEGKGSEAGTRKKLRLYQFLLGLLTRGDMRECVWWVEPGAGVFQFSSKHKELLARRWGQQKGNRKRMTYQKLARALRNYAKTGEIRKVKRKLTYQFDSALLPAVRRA
How it was run: as §1

ELK3 = target: T6, ELK3 (Homo sapiens, UniProt P41970 1-407)
T6 sequence: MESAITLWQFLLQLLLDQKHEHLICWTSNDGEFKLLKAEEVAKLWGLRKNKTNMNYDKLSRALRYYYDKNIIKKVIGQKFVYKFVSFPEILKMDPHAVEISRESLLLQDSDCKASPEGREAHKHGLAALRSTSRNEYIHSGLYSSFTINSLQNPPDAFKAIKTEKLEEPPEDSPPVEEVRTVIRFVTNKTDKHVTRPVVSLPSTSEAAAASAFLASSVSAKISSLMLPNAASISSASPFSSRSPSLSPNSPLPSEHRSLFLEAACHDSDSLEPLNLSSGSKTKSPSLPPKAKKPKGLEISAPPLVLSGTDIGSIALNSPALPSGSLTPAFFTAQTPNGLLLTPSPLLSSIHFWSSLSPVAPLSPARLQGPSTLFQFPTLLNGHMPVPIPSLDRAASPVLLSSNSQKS
How it was run: as §1

Row | Sequence | binding signal (FLI1) | binding signal (ELK1) | binding signal (GABPA) | binding signal (ERG) | binding signal (ELF1) | binding signal (EHF) | binding signal (SPI1) | binding signal (SPIB) | binding signal (ELK3)
1 | TTCAGG | 1.2 fold enrichment (6-mer frequency, TF over GST control) | 1.14 fold enrichment (6-mer frequency, TF over GST control) | 1.15 fold enrichment (6-mer frequency, TF over GST control) | 1.12 fold enrichment (6-mer frequency, TF over GST control) | 1.1 fold enrichment (6-mer frequency, TF over GST control) | 1.11 fold enrichment (6-mer frequency, TF over GST control) | 1.22 fold enrichment (6-mer frequency, TF over GST control) | 1.1 fold enrichment (6-mer frequency, TF over GST control) | 1.09 fold enrichment (6-mer frequency, TF over GST control)
2 | CTTCTT | 1.44 fold enrichment (6-mer frequency, TF over GST control) | 1.58 fold enrichment (6-mer frequency, TF over GST control) | 1.5 fold enrichment (6-mer frequency, TF over GST control) | 1.63 fold enrichment (6-mer frequency, TF over GST control) | 1.65 fold enrichment (6-mer frequency, TF over GST control) | 1.53 fold enrichment (6-mer frequency, TF over GST control) | 1.61 fold enrichment (6-mer frequency, TF over GST control) | 1.44 fold enrichment (6-mer frequency, TF over GST control) | 1.61 fold enrichment (6-mer frequency, TF over GST control)
3 | ACTCAA | 1.19 fold enrichment (6-mer frequency, TF over GST control) | 1.23 fold enrichment (6-mer frequency, TF over GST control) | 1.22 fold enrichment (6-mer frequency, TF over GST control) | 1.21 fold enrichment (6-mer frequency, TF over GST control) | 1.22 fold enrichment (6-mer frequency, TF over GST control) | 1.18 fold enrichment (6-mer frequency, TF over GST control) | 1.24 fold enrichment (6-mer frequency, TF over GST control) | 1.23 fold enrichment (6-mer frequency, TF over GST control) | 1.31 fold enrichment (6-mer frequency, TF over GST control)
4 | TCCTAG | 1.23 fold enrichment (6-mer frequency, TF over GST control) | 1.11 fold enrichment (6-mer frequency, TF over GST control) | 1.24 fold enrichment (6-mer frequency, TF over GST control) | 1.17 fold enrichment (6-mer frequency, TF over GST control) | 1.31 fold enrichment (6-mer frequency, TF over GST control) | 1.22 fold enrichment (6-mer frequency, TF over GST control) | 1.12 fold enrichment (6-mer frequency, TF over GST control) | 1.41 fold enrichment (6-mer frequency, TF over GST control) | 1.2 fold enrichment (6-mer frequency, TF over GST control)
5 | CTATTC | 1.33 fold enrichment (6-mer frequency, TF over GST control) | 1.34 fold enrichment (6-mer frequency, TF over GST control) | 1.34 fold enrichment (6-mer frequency, TF over GST control) | 1.35 fold enrichment (6-mer frequency, TF over GST control) | 1.42 fold enrichment (6-mer frequency, TF over GST control) | 1.42 fold enrichment (6-mer frequency, TF over GST control) | 1.29 fold enrichment (6-mer frequency, TF over GST control) | 1.23 fold enrichment (6-mer frequency, TF over GST control) | 1.13 fold enrichment (6-mer frequency, TF over GST control)
6 | TATAGT | 1.12 fold enrichment (6-mer frequency, TF over GST control) | 1.1 fold enrichment (6-mer frequency, TF over GST control) | 1.11 fold enrichment (6-mer frequency, TF over GST control) | 1.05 fold enrichment (6-mer frequency, TF over GST control) | 1.07 fold enrichment (6-mer frequency, TF over GST control) | 1.12 fold enrichment (6-mer frequency, TF over GST control) | 1.06 fold enrichment (6-mer frequency, TF over GST control) | 1.04 fold enrichment (6-mer frequency, TF over GST control) | 1.03 fold enrichment (6-mer frequency, TF over GST control)
7 | CCTACG | 1.34 fold enrichment (6-mer frequency, TF over GST control) | 1.41 fold enrichment (6-mer frequency, TF over GST control) | 1.39 fold enrichment (6-mer frequency, TF over GST control) | 1.33 fold enrichment (6-mer frequency, TF over GST control) | 1.32 fold enrichment (6-mer frequency, TF over GST control) | 1.35 fold enrichment (6-mer frequency, TF over GST control) | 1.25 fold enrichment (6-mer frequency, TF over GST control) | 1.32 fold enrichment (6-mer frequency, TF over GST control) | 1.68 fold enrichment (6-mer frequency, TF over GST control)
